PP5 inh = PP5 (human) phosphatase inhibition. P53041. inhibition, % at 6.7 µM. 0.18% of 320,000 active. purified PP5c, OMFP substrate fluorescence;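 active = inhibition above the campaign's mean inhibition across all tested compounds plus 3 SD, cut at about 9.5% in these data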
ANO1 activ = activates or potentiates the mouse TMEM16A chloride channel; Q8BHY3; HEK293 TMEM16A/YFP-H148Q/I152L, iodide quench fluorescence; active compounds read low; B-score at 10 µM; 0.3% of 340,000 active; AID 623877;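 active = fluorescence-ratio B-score plate-corrected deviation score at least 3 library SD below zero, with starting fluorescence score within 5 deviations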;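 note: channel opened by trigger with iodide after compound preincubation; score built on the fluorescence ratio of max minus min over baseline; more negative score means more quench and so TMEM16A activation or potentiation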
Target sequence (Q8BHY3 whole entry, looked up): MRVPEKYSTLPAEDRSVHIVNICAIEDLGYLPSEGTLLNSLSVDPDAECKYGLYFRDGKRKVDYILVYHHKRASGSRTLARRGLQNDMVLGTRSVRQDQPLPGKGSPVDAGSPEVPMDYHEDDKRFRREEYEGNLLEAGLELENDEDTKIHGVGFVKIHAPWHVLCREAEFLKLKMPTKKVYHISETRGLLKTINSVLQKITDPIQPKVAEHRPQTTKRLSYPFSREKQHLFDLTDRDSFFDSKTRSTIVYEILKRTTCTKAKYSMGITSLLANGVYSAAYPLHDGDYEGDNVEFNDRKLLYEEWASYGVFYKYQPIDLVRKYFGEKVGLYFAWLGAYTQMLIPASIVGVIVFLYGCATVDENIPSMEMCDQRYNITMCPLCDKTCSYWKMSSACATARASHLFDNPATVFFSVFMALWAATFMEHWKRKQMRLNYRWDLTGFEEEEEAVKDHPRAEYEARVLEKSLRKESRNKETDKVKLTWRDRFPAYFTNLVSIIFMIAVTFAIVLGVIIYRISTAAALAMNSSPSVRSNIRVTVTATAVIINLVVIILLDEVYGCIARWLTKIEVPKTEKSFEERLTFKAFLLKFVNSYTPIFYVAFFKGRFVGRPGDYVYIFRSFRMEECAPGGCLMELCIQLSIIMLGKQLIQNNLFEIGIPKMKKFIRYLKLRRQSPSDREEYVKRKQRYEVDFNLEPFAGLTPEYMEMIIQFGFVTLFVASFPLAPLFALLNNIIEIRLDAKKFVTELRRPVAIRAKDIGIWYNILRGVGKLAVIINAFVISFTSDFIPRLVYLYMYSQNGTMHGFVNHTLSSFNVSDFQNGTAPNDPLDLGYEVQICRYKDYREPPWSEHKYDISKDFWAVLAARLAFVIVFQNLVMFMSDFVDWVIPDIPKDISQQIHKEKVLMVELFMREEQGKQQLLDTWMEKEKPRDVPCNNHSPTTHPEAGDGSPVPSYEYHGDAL
PREPL inhibitor = inhibits the human prolyl oligopeptidase-like enzyme; Q4J6C6; recombinant PREPL, fluorescence polarization activity-based probe; inhibition, % at 5.96 µM; 0.68% of 320,000 active; AID 2751; in the data active = inhibition above about 43%
TMEM16A inh = mouse TMEM16A channel inhibition, primary screen. 1.2% of 310,000 active. AID 588511. normalized B-score (activity score, 25-100; higher = stronger inhibition) at 10 µM. HEK293 TMEM16A/YFP iodide influx fluorescence, ionomycin;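 active = ratio plate-corrected score three or more library SD toward inhibition, starting fluorescence score within five deviations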;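 note: score derived from kinetic fluorescence span divided by baseline fluorescence per well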
DNA FID counter = displaces DNA intercalator in HCV helicase counter-screen; DNA fluorescent intercalator displacement, fluorescence; inhibition, % at 7.9 µM; 0.17% of 290,000 active; in the data active = inhibition above about 37%;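 note: higher means more ethidium bromide displaced from hairpin DNA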
PP1 inh = blocks human PP1-alpha phosphatase, a PP5 counter-screen; P62136; purified PP1alpha, OMFP fluorescence; inhibition, % at 6.7 µM; 0.9% of 320,000 active;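 active = inhibition above the mean inhibition of all tested compounds plus 3 SD, computed separately for each screening campaign, cut at about 15% in these data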
PP1 inh confirm = human PP1 phosphatase inhibition, confirmation. shares compounds with PP1 inh. purified PP1alpha, OMFP substrate fluorescence. inhibition, % at 6.7 µM. 52% of 1,900 active. AID 2358;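 active = mean PP1 inhibition above a set limit taken from the earlier primary screen, cut at about 15% in these data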
PP5 counter = inhibits human PP5 phosphatase in PP1 counter-screen | shares compounds with PP1 inh | inhibition, % at 6.7 µM | 4% of 1,900 active | AID 2360 | purified PP5c, OMFP fluorescence;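 active = mean PP5 inhibition over triplicate wells above about 9.5% taken from the earlier PP1 screen, limit read from the data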
A number is an active result; i = inactive; nt = no result given. Only some compounds are listed: those with a hit (about 2.7% of all), similar ones and a draw of the others.

SMILES	PP5 inh	ANO1 activ	PREPL inhibitor	TMEM16A inh	DNA FID counter	PP1 inh	PP1 inh confirm	PP5 counter
C/C(=N\NC1=NCCN1)c1ccccc1	i	i	i	i	i	i	nt	nt
O=C(O)c1ccccc1NSc1ccccc1[N+](=O)[O-]	i	i	i	i	i	i	nt	nt
O=C(Nc1ccc(N2CCCC2)cc1)c1ccc2ccccc2c1	i	i	i	i	i	21	i	i
CCOc1ccc(Nc2nc(N3CCOCC3)nc(N3CCOCC3)n2)cc1	i	i	i	i	i	i	nt	nt
CC(C)[C@H](NC(=O)c1ccc(Cl)cc1Cl)C(=O)OCc1nc2ccsc2c(=O)[nH]1	nt	i	nt	nt	nt	nt	nt	nt
Cc1sc(NC(=O)Cn2[nH]c(=O)c3ccccc3c2=O)nc1-c1ccccc1	i	i	i	i	i	29	27	i
Oc1ccccc1-c1nc(NCCN2CCOCC2)c2ccccc2n1	i	i	i	i	i	i	nt	nt
NN=C1c2ccccc2C(=O)C1C(=O)C(c1ccccc1)c1ccccc1 (stereo not drawn)	nt	i	nt	nt	nt	nt	nt	nt
Nc1cc(=O)[nH]c(SCC(=O)Nc2ccc(N3CCOCC3)cc2)n1	nt	i	i	nt	nt	nt	nt	nt
CCCn1c(=O)c(C(=O)NNS(=O)(=O)c2ccc(Cl)cc2)c(O)c2ccccc21	i	i	i	i	i	22	16	i
COC(=O)Nc1ccc(S(=O)(=O)N2CCC(C)CC2)cc1	i	i	i	i	i	i	nt	nt
O=C(CN1C(=O)/C(=C/c2ccccc2)SC1=S)Nc1ncc(Cc2ccccc2)s1	i	i	i	i	i	22	20	i
Cc1ccc(S(=O)(=O)Nc2ccc3c(c2)OCCO3)c(C)c1NS(C)(=O)=O	i	i	i	i	i	i	nt	nt
Cc1ccccc1NC(=O)Cn1c(O)c(N=NC(=O)c2ccccc2O)c2ccccc21	i	i	i	i	i	20	24	i
Cc1nn(-c2cc(N3CCCC3)ccc2[N+](=O)[O-])c(=O)c2ccccc12	i	i	i	i	i	i	nt	nt
CCN1C(=O)c2cccc3c(Cl)ccc(c23)C1=O	i	i	i	i	i	i	nt	nt
CCN(CC)CCOC(=O)c1ccc(N/C=C(/C#N)c2nc(-c3ccc(OC)c(OC)c3)cs2)cc1	i	i	i	i	i	66	35	i
Cc1c(O)nc(SCC(=O)Nc2ccc3c4c(cccc24)CC3)n(-c2ccccc2)c1=O	i	i	i	i	i	i	nt	nt
COc1ccc2[nH]c3c(c2c1)CCn1c-3nc2ccccc2c1=O	i	i	i	i	i	26	22	i
CN(Cc1ccc(F)cc1)C(=O)c1cc(S(=O)(=O)N2CCCCC2)ccc1N1CCOCC1	nt	i	nt	nt	nt	nt	nt	nt
Cc1cc(C(=O)CSCCCn2c(=O)[nH]c3ccccc32)c(C)n1C	i	i	i	i	i	i	nt	nt
CC(C)(C)c1cc(NCCCn2ccnc2)n2ncc(-c3ccc(Cl)cc3)c2n1	10	i	i	i	i	38	39	i
CCc1nnc(NS(=O)(=O)c2ccc(NC(=S)NC(=O)/C=C/c3ccc(F)cc3)cc2)s1	i	i	i	i	i	20	i	i
O=C(NNc1nc2ccc(Cl)cc2s1)c1cc(-c2cccs2)nc2ccccc12	i	i	i	i	i	25	30	i
CCC(C)[C@H]1CNCCN1CCc1cc(C(F)(F)F)cc(C(F)(F)F)c1 (stereo partly drawn)	i	i	i	i	nt	i	nt	nt
CCn1c(=O)cc(SCC(=O)N2CCN(C3CCCCC3)CC2)c2ccccc21	i	i	i	i	i	30	i	i
CCN(CC)Cc1c(O)ccc2occ(C(=O)c3ccccc3)c12	i	i	i	i	i	i	nt	nt
COCc1nnc(NC(=O)c2ccc(S(=O)(=O)N(C)C3CCCCC3)cc2)o1	i	i	i	i	i	18	i	i

Compound activity (PubChem BioAssay)
